Measurements published in PubChem BioAssay (EPA / NIEHS).
The source made the active and inactive calls. How the source made its calls: active means hit-call score of the fitted dose curve at least 0.9, where 1 is the maximum; inactive means score below 0.9.

Tests used:
[1] = ATG_CRE_CIS: Attagene CIS-FACTORIAL HepG2 Assay for human cAMP Responsive Element (CRE) binding protein 3 (AID 2282926); conditions: HepG2 CRE cis-reporter, Attagene multiplexed mRNA; actives raise or lower the signal
Procedure, shortened: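 Endogenous CRE-binding activity in HepG2 is reported through a cis-regulated transfected reporter. Following a day of exposure, mRNA levels are determined by reverse transcription PCR and fluorescent fragment analysis; fits run in both directions versus DMSO.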

[2] = target: CCAAT/enhancer-binding protein beta (Homo sapiens) (UniProt P17676); assay: ATG_C_EBP_CIS: Attagene CIS-FACTORIAL HepG2 Assay for human CCAAT/Enhancer Binding Protein (C/EBP) beta (AID 2282927); conditions: HepG2 Attagene cis-factorial transcription factor reporter; actives raise or lower the signal
CCAAT/enhancer-binding protein beta (Homo sapiens), sequence (P17676 whole entry, looked up): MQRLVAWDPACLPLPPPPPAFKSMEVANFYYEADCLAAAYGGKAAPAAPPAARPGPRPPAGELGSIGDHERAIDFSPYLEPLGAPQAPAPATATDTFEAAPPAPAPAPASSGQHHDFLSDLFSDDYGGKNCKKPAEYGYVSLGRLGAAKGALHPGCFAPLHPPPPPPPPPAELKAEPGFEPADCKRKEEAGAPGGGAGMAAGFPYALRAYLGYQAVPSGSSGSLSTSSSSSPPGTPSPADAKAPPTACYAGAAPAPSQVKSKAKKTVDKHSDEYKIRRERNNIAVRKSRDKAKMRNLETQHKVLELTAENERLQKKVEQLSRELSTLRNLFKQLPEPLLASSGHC
Procedure, shortened: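 Transiently transfected HepG2 (MRTU library, endogenous TF-driven promoters); 24 h dosing; total RNA → oligo(dT) RT → PCR → 6-FAM primer extension → HpaI digest → CE; fit bidirectionally vs DMSO.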

[3] = ATG_CMV_CIS: Attagene CIS-FACTORIAL HepG2 Assay for human CMV (Internal Marker) (AID 2282928); conditions: HepG2 CMV promoter reporter, transcription factor profiling; actives raise or lower the signal;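 further: endpoint acts as a background internal control marker rather than a target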
Procedure, shortened: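 After transient transfection of HepG2 with reporter transcription units driven by cis-regulatory promoters, cells receive test chemical for 24 h. Labeled reporter amplicons, digested with HpaI, are sized and quantified by capillary electrophoresis against DMSO.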

[4] = ATG_DR4_LXR_CIS: Attagene CIS-FACTORIAL HepG2 Assay for human Liver X Receptor (LXR), DR4 submotif (AID 2282929); conditions: HepG2 Attagene DR4 cis-reporter, mRNA transcription; actives raise or lower the signal
Procedure, shortened: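 Measures endogenous transcription factor activity via a DR4-driven reporter transcript in human HepG2 cells. Compounds incubated 24 h; mRNA quantified by RT-PCR and capillary electrophoresis, analysed as gain or loss of signal versus DMSO.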

[5] = target: Aryl hydrocarbon receptor (Homo sapiens) (UniProt P35869); assay: ATG_Ahr_CIS: Attagene CIS-FACTORIAL HepG2 Assay for human Aryl Hydrocarbon Receptor (Ahr) (AID 2282930); conditions: HepG2 AhR cis-factorial reporter transcription; actives raise or lower the signal
Aryl hydrocarbon receptor (Homo sapiens), sequence (P35869 whole entry, looked up): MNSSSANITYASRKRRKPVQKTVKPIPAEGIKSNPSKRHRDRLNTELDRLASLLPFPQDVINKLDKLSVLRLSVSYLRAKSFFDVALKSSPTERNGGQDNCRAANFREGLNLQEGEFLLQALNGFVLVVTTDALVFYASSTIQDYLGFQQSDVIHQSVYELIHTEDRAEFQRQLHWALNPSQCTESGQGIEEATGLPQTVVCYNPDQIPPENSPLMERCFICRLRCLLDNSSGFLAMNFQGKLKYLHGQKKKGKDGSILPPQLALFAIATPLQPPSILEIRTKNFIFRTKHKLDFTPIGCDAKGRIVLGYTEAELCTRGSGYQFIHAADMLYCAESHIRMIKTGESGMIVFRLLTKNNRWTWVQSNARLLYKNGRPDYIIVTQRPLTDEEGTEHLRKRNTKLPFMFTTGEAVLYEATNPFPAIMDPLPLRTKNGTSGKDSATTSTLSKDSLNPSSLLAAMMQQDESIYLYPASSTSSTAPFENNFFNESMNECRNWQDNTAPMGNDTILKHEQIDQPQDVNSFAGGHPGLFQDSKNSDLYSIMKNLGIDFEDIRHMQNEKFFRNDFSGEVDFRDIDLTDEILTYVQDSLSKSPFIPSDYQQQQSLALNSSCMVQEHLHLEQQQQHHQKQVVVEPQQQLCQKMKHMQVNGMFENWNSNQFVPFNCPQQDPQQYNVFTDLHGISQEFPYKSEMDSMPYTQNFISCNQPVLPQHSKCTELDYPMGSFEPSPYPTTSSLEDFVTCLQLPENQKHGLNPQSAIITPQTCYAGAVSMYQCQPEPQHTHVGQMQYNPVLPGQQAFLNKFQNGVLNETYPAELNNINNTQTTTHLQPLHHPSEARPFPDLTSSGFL
Procedure, shortened: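 Read-out: reporter mRNA quantified by RT-PCR with fluorescent primer extension and capillary electrophoresis. Human HepG2 liver cells carried transfected cis-promoter reporter units and were exposed to chemical for 24 h; gain or loss fitted relative to DMSO.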

[6] = ATG_AP_1_CIS: Attagene CIS-FACTORIAL HepG2 Assay for human Activator Protein 1 (AP-1) (AID 2282931); conditions: HepG2 Attagene cis-factorial AP-1 reporter mRNA; actives raise or lower the signal
Procedure, shortened: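 Bidirectional concentration-response fitting against DMSO controls. Underlying signal: reporter mRNA from cis-promoter constructs in transiently transfected HepG2, measured after 24 h by RT-PCR and capillary electrophoresis.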

[7] = ATG_AP_2_CIS: Attagene CIS-FACTORIAL HepG2 Assay for human Activator Protein 2 (AP-2) (AID 2282932); conditions: HepG2 AP-2 cis-reporter, Attagene transcription factor profiling; actives raise or lower the signal
Procedure, shortened: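 HepG2 cells transiently transfected with cis-element reporter units and exposed for 24 h. Reporter mRNA measured by RT-PCR, FAM labelling, HpaI digestion and capillary electrophoresis. Changes in either direction fitted relative to DMSO.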

[8] = ATG_BRE_CIS: Attagene CIS-FACTORIAL HepG2 Assay for human Bone Morphogenetic Protein (BMP) Response Element (BRE) (AID 2282933); conditions: HepG2 BMP response element reporter, Attagene transcription factor profiling; actives raise or lower the signal
Procedure, shortened: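 A HepG2 multiplex reporter system measured inducible reporter mRNA 24 h post-dosing. Detection: RT-PCR, 6-FAM primer extension, HpaI digestion, capillary electrophoresis. Activity fitted bidirectionally relative to DMSO.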

[9] = target: Transcription factor E2F1 (Homo sapiens) (UniProt Q01094); assay: ATG_E2F_CIS: Attagene CIS-FACTORIAL HepG2 Assay for human E2F Transcription Factor 1 (AID 2282935); conditions: HepG2 Attagene cis-reporter, E2F reporter RNA transcripts; actives raise or lower the signal
Transcription factor E2F1 (Homo sapiens), sequence (Q01094 whole entry, looked up): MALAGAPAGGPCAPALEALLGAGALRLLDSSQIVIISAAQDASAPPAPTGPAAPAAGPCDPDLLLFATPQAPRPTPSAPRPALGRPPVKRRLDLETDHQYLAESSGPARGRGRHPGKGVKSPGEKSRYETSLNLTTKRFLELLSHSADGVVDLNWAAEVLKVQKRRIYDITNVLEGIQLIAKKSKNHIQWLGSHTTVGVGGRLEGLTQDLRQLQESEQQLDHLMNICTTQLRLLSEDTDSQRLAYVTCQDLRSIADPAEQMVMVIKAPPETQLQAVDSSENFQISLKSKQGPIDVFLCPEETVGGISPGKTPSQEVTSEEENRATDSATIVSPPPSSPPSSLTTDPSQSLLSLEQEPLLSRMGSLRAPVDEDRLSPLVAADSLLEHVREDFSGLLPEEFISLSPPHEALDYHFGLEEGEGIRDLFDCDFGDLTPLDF
Procedure, shortened: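 Endogenous E2F1 activity read through cis-promoter reporter units transfected into HepG2. After 24 h compound treatment, reporter mRNA measured by RT-PCR, HpaI digestion and capillary electrophoresis. Bidirectional fit versus DMSO.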

[10] = ATG_E_Box_CIS: Attagene CIS-FACTORIAL HepG2 Assay for human Enhancer Box (E-box) (AID 2282936); conditions: HepG2 E-box cis-reporter transcription, actives raise or lower the signal
Procedure, shortened: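 HepG2 cells transiently transfected with multiplexed cis-element reporter units, dosed 24 h; reporter mRNA quantified by RT-PCR, 6-FAM labelling, HpaI digestion and capillary electrophoresis. E-box (USF1) signal fitted bidirectionally vs DMSO.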

[11] = ATG_M_61_CIS: Attagene CIS-FACTORIAL HepG2 Assay for M61 Transcription Factor (Internal Marker) (AID 2282937); conditions: HepG2 Attagene CIS-FACTORIAL M61 internal marker reporter; actives raise or lower the signal
Procedure, shortened: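 Fluorescence from labelled cDNA fragments, separated by capillary electrophoresis, quantifies reporter induction. HepG2 cells bearing transiently transfected cis-promoter MRTUs were incubated with test chemical for 24 h; DMSO defined baseline for gain/loss fitting.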

[12] = ATG_EGR_CIS: Attagene CIS-FACTORIAL HepG2 Assay for human Early Growth Response 1 (EGR1) (AID 2282938); conditions: HepG2 Attagene CIS-FACTORIAL EGR reporter mRNA; actives raise or lower the signal
Procedure, shortened: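 Cell-based multiplex transcription assay: HepG2 carrying transfected cis-element reporter units, 24 h chemical treatment. Fluorescence from capillary electrophoresis of RT-PCR products gives mRNA levels; fitting is bidirectional relative to DMSO.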

[13] = ATG_M_19_CIS: Attagene CIS-FACTORIAL HepG2 Assay for M19 Transcription Factor (Internal Marker) (AID 2282939); conditions: HepG2 Attagene CIS-FACTORIAL M19 internal marker reporter; actives raise or lower the signal
Procedure, shortened: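 Chemical-treated HepG2 (24 h) with MRTU constructs; reporter transcripts detected by fluorescent RT-PCR fragment analysis on capillary electrophoresis. Internal background marker, DMSO as baseline.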

[14] = ATG_ERE_CIS: Attagene CIS-FACTORIAL HepG2 Assay for Estrogen Response Element (ERE) (AID 2282940); conditions: HepG2 ERE cis-reporter, Attagene RNA transcript; actives raise or lower the signal
Procedure, shortened: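 Human liver cells (HepG2) bearing transiently transfected, promoter-regulated reporter units were exposed 24 h. Reporter mRNA induction was detected by capillary electrophoresis of labelled RT-PCR products and fitted bidirectionally to DMSO.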

[15] = ATG_Ets_CIS: Attagene CIS-FACTORIAL HepG2 Assay for human Erythroblast Transformation Specific (ETS) (AID 2282941); conditions: HepG2 ETS cis-reporter transcription, actives raise or lower the signal
Procedure, shortened: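 Human HepG2 hepatoma cells were transiently transfected with promoter-driven reporter constructs and treated for 24 hours. Reporter transcripts were quantified by RT-PCR with fluorescent primer extension; bidirectional curve fitting used DMSO as reference.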

[16] = target: Hepatocyte nuclear factor 3-beta (Homo sapiens) (UniProt Q9Y261); assay: ATG_FoxA2_CIS: Attagene CIS-FACTORIAL HepG2 Assay for human Forkhead box A2 (FOXA2) (AID 2282942); conditions: HepG2 cis-reporter transcription factor activity, 24 h; actives raise or lower the signal
Hepatocyte nuclear factor 3-beta (Homo sapiens), sequence (Q9Y261 whole entry, looked up): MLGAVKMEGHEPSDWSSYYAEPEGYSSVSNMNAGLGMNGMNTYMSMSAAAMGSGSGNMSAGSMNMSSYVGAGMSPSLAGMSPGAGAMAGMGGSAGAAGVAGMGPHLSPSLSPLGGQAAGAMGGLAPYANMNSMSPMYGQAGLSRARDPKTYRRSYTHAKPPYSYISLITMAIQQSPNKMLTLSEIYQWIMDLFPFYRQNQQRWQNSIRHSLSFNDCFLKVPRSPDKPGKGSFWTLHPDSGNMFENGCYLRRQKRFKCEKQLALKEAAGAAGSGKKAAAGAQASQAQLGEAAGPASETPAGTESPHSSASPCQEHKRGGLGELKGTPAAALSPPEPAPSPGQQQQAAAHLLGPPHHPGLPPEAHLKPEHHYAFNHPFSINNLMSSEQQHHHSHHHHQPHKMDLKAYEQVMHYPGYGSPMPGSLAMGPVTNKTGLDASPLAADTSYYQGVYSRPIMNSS
Procedure, shortened: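 In transiently transfected human HepG2 cells, promoter-driven reporter mRNA levels after 24 h chemical exposure are determined via RT-PCR with capillary electrophoresis. DMSO serves as baseline for bidirectional fitting.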

[17] = ATG_FoxO_CIS: Attagene CIS-FACTORIAL HepG2 Assay for human Forkhead box O (FoxO) (AID 2282943); conditions: HepG2 Attagene cis-reporter, FoxO element, mRNA; actives raise or lower the signal
Procedure, shortened: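 Read-out: fluorescence of 6-FAM-labelled reporter cDNA fragments resolved by capillary electrophoresis. Transiently transfected HepG2 cells were dosed for 24 h; activity fitted in both directions relative to DMSO controls.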

[18] = ATG_GLI_CIS: Attagene CIS-FACTORIAL HepG2 Assay for human Zinc Finger Protein GLI1 (AID 2282945); conditions: HepG2, Attagene cis-factorial reporter mRNA, GLI element; actives raise or lower the signal
Procedure, shortened: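 Transiently transfected HepG2 cells report endogenous transcription factor activity via cis-element-driven reporter units. After 24 h compound exposure, reporter mRNA was measured by RT-PCR with capillary electrophoresis; bidirectional fitting against DMSO baseline.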

[19] = ATG_GATA_CIS: Attagene CIS-FACTORIAL HepG2 Assay for human GATA Binding Protein (AID 2282944); conditions: HepG2 GATA cis-element reporter, Attagene multiplex mRNA; actives raise or lower the signal
Procedure, shortened: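 Transfected cis-reporter HepG2 cells were treated with chemicals for 24 hours. Total RNA was then converted to cDNA, amplified with reporter-specific primers and analysed by fluorescent capillary electrophoresis, using DMSO-treated wells as baseline.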

Measured: AC50

Cc1c(N(C)C)c(=O)n(-c2ccccc2)n1C
active: [5] 64.9 µM
not listed: [19]
inactive: all other assays above

NCCOCCO
not listed: [15] | [17]
inactive: all other assays above

CCCCCCCCCCC(CO)CCCCCCCC (configuration not stated)
not listed: [12] | [14]
inactive: all other assays above

Cc1c(Cl)c(=O)oc2cc(O)ccc12
active: [2] 129 µM | [3] 63 µM
not listed: [12] | [14]
inactive: all other assays above

CC1=CC(=O)NS(=O)(=O)O1
not listed: [13] | [14]
inactive: all other assays above

CC1(C)[C@H](C(=O)OCc2cccc(Oc3ccccc3)c2)[C@@H]1C=C(Cl)Cl
not listed: [12]
inactive: all other assays above

CCC(=O)/C=C/C1C(C)=CCCC1(C)C (configuration not stated)
not listed: [12] | [13] | [14]
inactive: all other assays above

CC(=O)C=CC1=C(C)CCCC1(C)C
active: [4] 3.8 µM
not listed: [14] | [17]
inactive: all other assays above

Clc1ccc(Cl)c(Cl)c1Cl
active: [5] 31.7 µM
not listed: [14] | [15] | [17]
inactive: all other assays above

O=C1NC(=O)c2ccccc21
not listed: [14] | [15]
inactive: all other assays above

O=C=NC1CCC(CC2CCC(N=C=O)CC2)CC1 (configuration not stated)
inactive: [6] | [7] | [9] | [11] | [15] | [16] | [17]
active: [1] 28.4 µM | [2] 65.1 µM | [3] 64.8 µM | [4] 179 µM | [5] 83.7 µM | [8] 41.7 µM | [10] 76.9 µM | [13] 100 µM | [18] 174 µM

O=C(O)CCSCCC(=O)O
not listed: [13] | [15] | [17]
inactive: all other assays above

CC(C)(COC(=O)c1ccccc1)COC(=O)c1ccccc1
not listed: [14] | [17]
inactive: all other assays above

N#Cc1ccccc1
not listed: [12] | [13] | [14] | [19]
inactive: all other assays above

C=COCCOCCOCCOC=C
not listed: [14] | [15] | [19]
inactive: all other assays above

CCCCCCC#CC(=O)OC
not listed: [13] | [14]
inactive: all other assays above
